Test [1] in a line: BSK_CASM3C_SRB: Viability Assessment in the BioMAP Diversity Plus: CASM3C Assay (AID 2283050).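 Note: total protein by SRB staining as cytotoxicity measure in parallel cultures.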 The settings on record: primary human coronary artery smooth muscle cells.
Read-out in test [2]: Tissue Factor, F3 (gene 2152)
Kind of test: BSK_CASM3C_TissueFactor: BioMAP Diversity Plus: CASM3C Assay for Tissue Factor Biomarker Activity (AID 2283052).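 Note: cell surface tissue factor protein level read by ELISA.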 The following applies: primary human coronary artery smooth muscle cells; actives raise or lower the signal.

Read-out in test [3]: Interferon-gamma inducible Protein 10 (IP10), CXCL10 (gene 3627)
Kind of test: BSK_hDFCGF_IP10: BioMAP Diversity Plus: hDFCGF Assay for Interferon-gamma inducible Protein 10 (IP10) Biomarker Activity (AID 2283053). The following applies: primary human foreskin fibroblasts; actives raise or lower the signal. The gist of the method: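 ELISA read-out of IP-10 (CXCL10) from primary human skin fibroblasts, 24 h after compound addition. Gain or loss of signal versus DMSO baseline, bidirectional curve fitting.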

Read-out in test [4]: Epidermal growth factor receptor (EGFR), EGFR (gene 1956)
Kind of test: BSK_hDFCGF_EGFR: BioMAP Diversity Plus: hDFCGF Assay for Epidermal growth factor receptor (EGFR) Biomarker Activity (AID 2283057). The settings on record: primary human foreskin fibroblasts; actives raise or lower the signal. The gist of the method:
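ELISA readout of EGFR on human dermal fibroblasts (primary foreskin cells), 24 h post-dosing; bidirectional curve fit vs DMSO baseline, gain or loss of signal scored.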

Read-out in test [5]: Interleukin-8 (IL8), CXCL8 (gene 3576)
The experiment in a line: BSK_hDFCGF_IL8: BioMAP Diversity Plus: hDFCGF Assay for Interleukin-8 (IL8) Biomarker Activity (AID 2283058). The settings on record: primary human foreskin fibroblasts; actives raise or lower the signal. The gist of the method:
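Fibroblast monolayers (human foreskin, hDFCGF) received test chemical for 24 h before ELISA detection of IL-8; either increases or decreases relative to DMSO count as activity.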

Test [6] is described as follows: BSK_hDFCGF_Proliferation: Cell Proliferation Assessment in the BioMAP Diversity Plus: hDFCGF Assay (AID 2283059).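 Note: curves fitted for both rise and fall of signal versus DMSO baseline.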 The following applies: primary human foreskin fibroblasts. The gist of the method: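 This proliferation readout used SRB total-protein staining of human foreskin fibroblasts […], normalized to DMSO with bidirectional curve fitting.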

Test [7] in a line: BSK_hDFCGF_SRB: Viability Assessment in the BioMAP Diversity Plus: hDFCGF Assay (AID 2283061).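 Note: cells exposed to compound for 24 h before the read.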 The following applies: primary human foreskin fibroblasts. The gist of the method: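 SRB-based viability read on primary human skin fibroblasts at 24 h: TCA fixation, 0.1% dye, 560 nm. Gain or loss of signal is fitted against the DMSO negative control.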
Read-out in test [8]: TIMP metallopeptidase inhibitor 1 (TIMP1), TIMP1 (gene 7076)
The experiment in a line: BSK_hDFCGF_TIMP1: BioMAP Diversity Plus: hDFCGF Assay for TIMP metallopeptidase inhibitor 1 (TIMP1) Biomarker Activity (AID 2283062). The following applies: primary human foreskin fibroblasts; actives raise or lower the signal. A digest of the protocol:
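Bidirectional curve fitting against DMSO baseline yielded this endpoint, based on ELISA detection of TIMP-1 in primary human foreskin fibroblasts exposed to compound for 24 h.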

Read-out in test [9]: Matrix Metallopeptidase 1 (MMP1), MMP1 (gene 4312)
Kind of test: BSK_hDFCGF_MMP1: BioMAP Diversity Plus: hDFCGF Assay for Matrix Metallopeptidase 1 (MMP1) Biomarker Activity (AID 2283064). The following applies: primary human foreskin fibroblasts; actives raise or lower the signal. The gist of the method:
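ELISA read-out of MMP1 from human foreskin fibroblasts (primary skin cells), 24 h post-dose. Gain or loss of signal was fitted bidirectionally versus DMSO negative control; cytotoxicity was checked by SRB in parallel cultures.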

Read-out in test [10]: Vascular cell adhesion molecule 1 (VCAM1), VCAM1 (gene 7412)
The experiment in a line: BSK_hDFCGF_VCAM1: BioMAP Diversity Plus: hDFCGF Assay for Vascular cell adhesion molecule 1 (VCAM1) Biomarker Activity (AID 2283065).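 For AC50: VCAM-1 protein level quantified by ELISA after 24 h chemical exposure.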 The following applies: primary human foreskin fibroblasts; actives raise or lower the signal. A digest of the protocol: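 Measured after 24 h chemical treatment of primary human skin fibroblasts, VCAM-1 was detected by ELISA and concentration-response analysed in both directions versus DMSO vehicle.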

Read-out in test [11]: Interferon-gamma inducible Protein 10 (IP10), CXCL10 (gene 3627)
Kind of test: BSK_KF3CT_IP10: BioMAP Diversity Plus: KF3CT Assay for Interferon-gamma inducible Protein 10 (IP10) Biomarker Activity (AID 2283068). The following applies: primary human keratinocytes with fibroblasts; actives raise or lower the signal. A digest of the protocol: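 Signal is secreted/surface IP-10 by ELISA in a human primary skin co-culture of keratinocytes and foreskin fibroblasts, taken 24 h post-dosing; DMSO served as negative control.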

Read-out in test [12]: Transforming growth factor beta 1 (TGFb1), TGFB1 (gene 7040)
The experiment in a line: BSK_KF3CT_TGFb1: BioMAP Diversity Plus: KF3CT Assay for Transforming growth factor beta 1 (TGFb1) Biomarker Activity (AID 2283072). The following applies: primary human keratinocytes with fibroblasts; actives raise or lower the signal. The gist of the method: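 Read-out: ELISA for TGF-b1 in keratinocyte/foreskin fibroblast human skin co-culture, 24 h after dosing; bidirectional curve fit vs DMSO baseline; gain or loss of signal scored.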

Read-out in test [13]: urokinase plasminogen activator (uPA), PLAU (gene 5328)
Kind of test: BSK_KF3CT_uPA: BioMAP Diversity Plus: KF3CT Assay for urokinase plasminogen activator (uPA) Biomarker Activity (AID 2283075). The following applies: primary human keratinocytes with fibroblasts; actives raise or lower the signal. A digest of the protocol:
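Skin co-culture (keratinocytes + foreskin fibroblasts), human primary; 24 h post-dose; uPA by ELISA; gain/loss fit vs DMSO baseline.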

Read-out in test [14]: CD40, CD40 (gene 958)
Kind of test: BSK_LPS_CD40: BioMAP Diversity Plus: LPS Assay for CD40 Biomarker Activity (AID 2283076). The settings on record: primary human HUVEC with PBMC; actives raise or lower the signal. A digest of the protocol:
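Using a multiplexed primary human co-culture (umbilical vein endothelium plus PBMC), CD40 was read by ELISA 24 h after dosing, with cytotoxicity tracked by sulforhodamine B staining of parallel cultures and activity fitted bidirectionally versus DMSO.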

Read-out in test [15]: E-selectin (Homo sapiens) (UniProt P16581)
Kind of test: BSK_LPS_Eselectin: BioMAP Diversity Plus: LPS Assay for Eselectin Biomarker Activity (AID 2283077). The settings on record: primary human HUVEC with PBMC; actives raise or lower the signal. The gist of the method: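 Dose chemical onto LPS-driven HUVEC/PBMC co-culture; after 24 h, run ELISA for E-selectin; fit up- and down-going responses relative to DMSO control.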

Read-out in test [16]: Interleukin-8 (IL8), CXCL8 (gene 3576)
The experiment in a line: BSK_LPS_IL8: BioMAP Diversity Plus: LPS Assay for Interleukin-8 (IL8) Biomarker Activity (AID 2283078). The settings on record: primary human HUVEC with PBMC; actives raise or lower the signal. A digest of the protocol:
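In this LPS system, chemical-treated human umbilical vein endothelium/PBMC co-cultures were harvested at 24 h for IL-8 ELISA.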

The nature of test [17]: BSK_LPS_SRB: Viability Assessment in the BioMAP Diversity Plus: LPS Assay (AID 2283079).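 Note: total protein by sulforhodamine B absorbance as a cytotoxicity measure; measured one day after compound addition; fitted in both directions against DMSO so loss or gain of signal counts.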 The following applies: primary human HUVEC with PBMC. The gist of the method: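 Cytotoxicity endpoint in human endothelial–PBMC co-culture: 24 h exposure, then SRB (0.1%) staining, 560 nm read.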
Read-out in test [18]: Interleukin-1 alpha (IL1a), IL1A (gene 3552)
Kind of test: BSK_LPS_IL1a: BioMAP Diversity Plus: LPS Assay for Interleukin-1 alpha (IL1a) Biomarker Activity (AID 2283080). The following applies: primary human HUVEC with PBMC; actives raise or lower the signal. A digest of the protocol:
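Primary human HUVEC and PBMC co-culture stimulated with LPS is dosed and harvested at 24 h. Both increases and decreases in ELISA-measured IL-1a are scored relative to DMSO.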

Read-out in test [19]: Monocyte Chemoattractant Protein-1 (MCP1), CCL2 (gene 6347)
Kind of test: BSK_LPS_MCP1: BioMAP Diversity Plus: LPS Assay for Monocyte Chemoattractant Protein-1 (MCP1) Biomarker Activity (AID 2283081). The settings on record: primary human HUVEC with PBMC; actives raise or lower the signal. The gist of the method: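 Values derive from bidirectional fitting against DMSO of ELISA-measured MCP-1 in a human primary endothelial and mononuclear cell co-culture, 24 h after chemical addition under LPS activation.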

Test [20] in a line: BSK_LPS_PGE2: BioMAP Diversity Plus: LPS Assay for Prostaglandin E2 (PGE2) Biomarker Activity (AID 2283082).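 For AC50: secreted prostaglandin E2 measured by ELISA in LPS-stimulated co-culture.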 The settings on record: primary human HUVEC with PBMC; actives raise or lower the signal. A digest of the protocol: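 ELISA read-out of PGE2 from human umbilical vein endothelial cells co-cultured with peripheral blood mononuclear cells under LPS, 24 h post-dose. Gain or loss of signal scored relative to DMSO baseline.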

Results on three molecules are retold here after PubChem BioAssay (EPA / NIEHS).

The source made the active and inactive calls. Rule for the calls: active = hit-call score of the fitted dose curve at least 0.9, where 1 is the maximum; inactive = score below 0.9.

Chain of E-selectin (Homo sapiens) (P16581 whole entry, looked up): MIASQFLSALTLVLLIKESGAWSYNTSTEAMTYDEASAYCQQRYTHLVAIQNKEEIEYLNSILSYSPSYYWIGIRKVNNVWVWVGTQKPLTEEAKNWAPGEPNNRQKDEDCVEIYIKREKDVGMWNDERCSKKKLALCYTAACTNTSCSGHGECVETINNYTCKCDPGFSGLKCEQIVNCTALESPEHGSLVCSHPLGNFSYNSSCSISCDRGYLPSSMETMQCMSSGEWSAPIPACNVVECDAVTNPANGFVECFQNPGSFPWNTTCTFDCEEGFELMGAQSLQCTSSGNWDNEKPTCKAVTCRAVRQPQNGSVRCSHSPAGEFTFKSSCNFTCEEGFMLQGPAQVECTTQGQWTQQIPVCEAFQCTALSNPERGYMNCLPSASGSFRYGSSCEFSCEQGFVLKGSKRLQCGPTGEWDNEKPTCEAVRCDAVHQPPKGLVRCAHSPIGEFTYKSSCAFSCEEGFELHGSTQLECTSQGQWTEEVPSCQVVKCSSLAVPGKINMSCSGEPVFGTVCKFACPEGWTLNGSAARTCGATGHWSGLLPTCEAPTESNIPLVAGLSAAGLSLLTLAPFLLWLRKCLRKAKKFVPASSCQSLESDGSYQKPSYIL

One may read the AC50 as the concentration at which the activity in the assay is half-maximal. On to `CCc1cc(C)cc(CC)c1-c1c(OC(=O)C(C)(C)C)n2n(c1=O)CCOCC2`, for which the outcome in [1], in test [3], in [4], in test [5], in test [8] and in [9] was inactive. Moreover, the result in test [10], in [11], in test [13], in test [14], in test [15] and in test [17] was inactive. Further, the outcome in test [18], in [19] and in [20] was inactive. Further, the AC50 in [2] was 8.26 µM (active); in [6], 25.2 µM (active); in test [7], 31.5 µM (active); in [12] it was 20 µM (active); in [16], 0.016 µM (active).
As to `c1ccc(Nc2ccc3ccccc3c2)cc1`, the result in [1], in [2], in test [4], in test [5], in test [14] and in test [15] was inactive. For the same molecule, the result in test [16], in test [17], in test [18] and in test [19] was inactive. For the same molecule, the AC50 was 36.2 µM (active) in [3]; 34.9 µM (active) in test [6]; 30.6 µM (active) in [7]; 31.5 µM (active) in test [8]; 33.3 µM (active) in test [9]; 30.1 µM (active) in [10]. Besides, the AC50 in test [11] is 36.3 µM (active); in [12], 26.6 µM (active); in test [13], 30.7 µM (active); in [20], 20 µM (active).
For the molecule `CCCCCCCCCCCC#N`, the AC50 in test [1] was 29.3 µM (active); in test [3], 28.8 µM (active); in test [6] it was 10.1 µM (active); in test [7], 29.1 µM (active); in [8], 33 µM (active); in [9], 37.7 µM (active). In addition, the AC50 in [10] is 20.6 µM (active); in [14], 30.8 µM (active); in test [15] it was 31.5 µM (active); in [16] it was 29 µM (active); in [18] it was 32.4 µM (active); in test [20], 32 µM (active). Further, the result in [2], in [4], in test [5], in test [11], in test [12] and in [13] was inactive. For the same molecule, the result in test [17] and in [19] was inactive.
